Bioassay records as filed in PubChem BioAssay.
MgrA-DNA mod: alters Staphylococcus aureus MgrA binding to DNA | fluorescence polarization | inhibition, % (test concentration not listed) | 84,000 compounds, 0.13% hits; in the data active = inhibition above about 30%, passing the limit was not always enough;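 note: higher means less MgrA bound to DNA so lower polarization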
Numbers stand for hits; n = inactive. Many of the other results were omitted from the sample, so hits are more common in it than they were.

SMILES	MgrA-DNA mod
O=C1C=CC(=O)C(c2ccc(C(=O)O)cc2)=C1	82.8
Cc1ccc2c(c1)c(C)cc(=O)n2CCC(=O)O	n
Cc1ccc2oc(-c3ccc(NC(=O)C(F)(F)F)cc3)nc2c1	n
O=C(CSc1nnc(-c2ccco2)c(-c2ccco2)n1)N1c2ccccc2Sc2ccc(Cl)cc21	n
O=C(COC(=O)Cc1ccsc1)Nc1ccc(Cl)c(C(F)(F)F)c1	n
CCc1ccc(C(C2C(=O)CC(C)(C)CC2=O)C2C(=O)CC(C)(C)CC2=O)s1	n
O=c1c2ccccc2c2ccccc2c(=O)n1Cc1cccnc1	n
Cc1ccc(N2C(=O)NC(=O)/C(=C\c3ccc(-c4ccccc4C(=O)O)o3)C2=O)cc1	n
CC(=O)Nc1ccc(-c2nc(-c3ccccc3)nc3ccccc23)cc1	n
CC(=O)Nc1sccc1C(=O)O	n
CCOC(=O)C1=C(C)N=c2s/c(=C\c3cc(OC)c(OC)cc3[N+](=O)[O-])c(=O)n2C1c1ccc(OC)c(OC)c1 (configuration not stated)	n
CN1C(=O)/C(=C\c2ccc(-c3ccccc3C(=O)O)o2)C(=O)N(c2ccccc2)C1=S	62.0
OC1(C(F)(F)F)CC(/C=C/c2cccs2)=NN1 (configuration not stated)	n
CC(C)Oc1ccc(NC(=O)C2COc3ccccc3O2)cc1 (configuration not stated)	n
CC(C)(C)C(=O)C1C2C3COC(O3)C(=O)C2C2C=Cc3ccccc3N21 (configuration not stated)	41.5
CC(=O)[C@@]1(O)C(C)CC2C3CC[C@H]4CC(O)CCC4(C)C3[C@H](O)CC21C (some centres not stated)	n
Cc1ccc(C(=O)Nc2nc3c(s2)CCCC3)cc1	n
O=C1c2cccc3c(N4CCCC4)ccc(c23)C(=O)N1c1ccccc1	n
CCN1C(=O)CC(c2ccc(OC)cc2)Sc2ccccc21 (configuration not stated)	n
COc1cccc(N2C(=O)/C(=C/C=C/c3ccco3)C(=O)NC2=S)c1	86
CN(C)c1ccc(/C=N/n2c(=O)[nH][nH]c2=O)cc1	n
O=c1cc(O)c2sc3nc(-c4ccccc4)ccc3c2[nH]1	n
O=C1NC(=S)N/C1=C\c1cccc(OCc2ccc(F)cc2)c1	n
Cc1nc2ccccn2c1-c1ccnn1C(=O)c1ccno1	41
N#Cc1c(-c2cccs2)cc(-c2ccccc2)[nH]c1=O	n
SMILES	MgrA-DNA mod
Cn1cc(S(=O)(=O)N2CCCC2)cc1C(=O)N1CCCc2ccccc21	n
Cc1nc2ccccn2c1-c1ccnn1C(=O)c1ccc(Cl)cc1	n
O=C(COc1ccccc1)ON1C(=O)CCC1=O	n
Cc1ccc(S(=O)(=O)/C(C#N)=C/C2=Cc3ccccc3OC2)cc1	62.1
COc1ccc(C(=O)NC(CC(=O)O)c2ccc(OC)cc2)cc1 (configuration not stated)	n
O=C(Nc1ccccc1-c1nc2ccccc2s1)c1ccc(Cl)cc1	n
NC(Cc1c[nH]c2ccccc12)C(=O)O (configuration not stated)	n
O=P(O)(C1Cc2ccccc2C1)C(O)c1ccco1 (configuration not stated)	n
CCN(CC)CCSc1nc2ccc(OC)cc2[nH]1	n
CCCN1CC=C2C(C1)C(c1ccc(C(=O)OC)cc1)C(C#N)=C(N)C2(C#N)C#N (configuration not stated)	n
Cc1ccc(NC(=O)C23CCC(C)(C(=O)C2)C3(C)C)cc1 (configuration not stated)	n
CC(C)(C)C1(C)OC(=O)C(=Cc2ccc(Br)o2)C(=O)O1 (configuration not stated)	n
CCc1ccc2c(c1)c1nnc(SCC(=O)c3ccc(OC)cc3)nc1n2C	n
CC(=O)N(Cc1nc(-c2ccccc2)no1)C(C)C	n
COc1cc(OC)c(/C=C2\C(=O)NC(=O)N(C3CCCCC3)C2=O)c(OC)c1	n
O=S(=O)(c1cccc(C(F)(F)F)c1)N1CCCC1c1cccnc1 (configuration not stated)	n
COc1ccccc1C(=O)Nc1ccc(CC#N)cc1	n
CC(C)c1ccc(C2C(C#N)=C(N)C(C#N)(C#N)C3=CCN(C)CC32)cc1 (configuration not stated)	n
CC(C)c1ccc(S(=O)(=O)Nc2cc(SCC(=O)O)c(O)c3ccccc23)cc1	90.1
CC(C)c1ccc([C@@H]2Nc3ccc(C(=O)O)cc3[C@@H]3C=CC[C@@H]32)cc1	47
C=Cc1c(S(C)(=O)=O)sc(C(=O)Oc2ccccc2)c1C	n
O=C(O)CCNC(=S)Nc1cccc(Cl)c1Cl	n
Cc1ccc(S(=O)(=O)NC(=O)N2CCOCC2)cc1	n
O=C1c2ccccc2-c2nc(-c3ccccc3)cc3cccc1c23	n
CCOc1ccc(Nc2cnnc(Nc3ccc(OCC)cc3)n2)cc1	n
SMILES	MgrA-DNA mod
NC(=S)CSc1ccccc1	n
CC(=O)c1ccc2c(c1)C1C=CCC1C(c1ccc(Cl)cc1Cl)N2 (configuration not stated)	n
CC(C)(C)NC(=O)Oc1noc2cc(Cl)ccc12	n
O=C(NCCn1ccc2ccccc21)c1ccc(F)cc1	n
O=C1c2cccc3cc([N+](=O)[O-])cc(c23)C(=O)N1Cc1ccncc1	n
COc1cc(NC(=O)NC2(c3ccccc3)CC2)c(OC)cc1Cl	n
Cc1cc(N)c2ccccc2[n+]1CCCCCCCCCC[n+]1c(C)cc(N)c2ccccc21	55.1
O=C(NCCc1ccccc1)c1nn2cccnc2c1Cl	n
O=C1CC(=O)c2ccc3c4c(ccc1c24)C(=O)CC3=O	93.1
O=C1COc2ccc(C(=O)CSc3nnc(-c4ccoc4)c(-c4ccoc4)n3)cc2N1	n
O=C(CC(=O)c1ccccc1O)c1cccs1	n
CNC(=O)c1nc(-c2ccccc2)oc1C	n
O=C1c2cccc3c(N4CCNCC4)ccc(c23)C(=O)N1c1ccc(Cl)cc1	59.8
Cc1cc(-c2ccccc2N)nc2ccccc12	n
Cc1ccc(C)n1-c1ccc(C(=O)O)cc1	99.5
FC(F)(F)c1cc(-c2ccco2)nc(-n2cccn2)n1	n
O=C(O)/C=C/C(=O)NN1C(=O)c2ccccc2C1=O	n
N#Cc1c(-c2ccco2)cc(-c2cccs2)[nH]c1=O	55
Cc1ccc(/C=C2\SC(=O)NC2=S)o1	81
NC(CO)C(=O)NNCc1ccc(O)c(O)c1O (configuration not stated)	n
CC(C)c1ccc(/C=C/C(=O)O)cc1	n
CCCCCCCCCC(=O)n1c2ccc(F)cc2c2nc3ccccc3nc21	n
COC(=O)C(NC(=O)Nc1ccccc1)C(C)C (configuration not stated)	n
Cc1ccc2nc(C(F)(F)F)cc(N3CCN(CCS(=O)(=O)c4ccc(Cl)cc4)CC3)c2c1	n
CC(C)NC(=O)CSCc1cnn(-c2ccccc2)c1-n1cccc1	n
Cc1ccc(/C=C2\CC/C(=C\c3ccc(C)o3)C2=O)o1	n
O=S(=O)(c1ccc2c(c1)OCCO2)N1CCCCC1c1cccnc1 (configuration not stated)	57.8
CCC(=O)Nc1ccc(C(=O)CSc2ncc(C#N)c(N)n2)cc1OC	n
